The supplement of paper PMC6555819

These sequences were tested on RARb homodimer (NR concentration 270 nM) (assay: PBM binding z-score (relative to random genomic background probes); higher = stronger binding; sequences stand for … in GC…GCGATTGACAGCGTAGAATGAAGG).
How it was run: (§1)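 Binding buffer was PBS pH 7.4 with 2% milk, 0.02% Triton X-100, 1 mM DTT, 0.2 mg/mL BSA and 0.4 mg/ml salmon testes DNA. In it, ligand-free nuclear receptor dimers were incubated 1 h on custom Agilent 4×180K protein-binding microarrays carrying double-stranded probes. Antibodies against each partner (one per run) detected binding, and z-scores were calculated against random background probes after regression normalization of scanned fluorescence.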

Row | Sequence | PBM binding z-score
1 | GTTACAGGGTCAGCTAGAGGCCAGAGTATGGAAA | 3.54
2 | TCTTATAGGTAAAGGTGAAAGTCGAACGATATGA | 1.59
3 | AGAACGAGGGCACGCAGAGTTGATAGCAGAGTAG | 1.68
4 | CGAGCTAGGTCATCCAGGACAGTGAATACATTGA | 3.01
5 | CGTCCAAGGTCAGAGGTCAGTGAAGAGATGACGG | 5.38
6 | TCATATAGGTAAATGCTAGGTCAAAGTCCGATCT | 2.75
7 | CAGCCTAGGTCACGGCCAGTATAGGAGGAACGTT | 3.53
8 | TGTCAAAGTTCAAAGGTAACGTTAGTATCCACAC | 4.11
9 | TCTTGTAGATCAAAGGTTAGGAAAGCCGAAGCCT | 0.876
10 | CGTCCAAGGTCAAGTTCAGTGAAAGAGACTCGAA | 4.68
11 | CAAACTAGGTAACGAAAGGTCAAAGTCGAATGAC | 4.76
12 | CCTAGCAGGCCAGGGTTACTCAAGCATTTCGCTT | 0.0028
13 | GTACCAAGGTGAATAGGTCGTTGCTGAGTAGGCG | 1.71
14 | ACTTACGGGTCACCGAGGTTATAGCACGCGTATA | 4.01
15 | GCTGCTAGGTCAAATGATGGTCAGCTAAAGCTCG | 3.24
16 | AATACAGGGTCACTCGGCCAGAGTAGGTACGAAT | 3.24
17 | TAGCCTAGGTTAGATCGGGCCAGTATACGCTATA | -0.0792
18 | TCATATAGGTAATACATGTGAAAGTCGGCATCTA | -0.0768
19 | ATACCAGGGTGATCGTGAGGTCGTTGATACTAAC | 1.83
20 | CCTATTAGTTGACCATAAGGGCATCCGAAGCTCG | 1.78

Row | Sequence | PBM binding z-score
21 | CGTACAAGGTCAATGCTAGGTCAGTGAAAGCATT | 5.18
22 | TCTGCTAGGTCAGTTCGTCAGCTAACGAGCTGCC | 1.84
23 | TCGAGTAGTTTAGGGGCATTCAGAATGGCGTCGA | 0.436
24 | GTACCAAGGTGAATAGGTCGTCGATGAGTAGGCG | 2.07
25 | CTCGAAAGGACGGTTGAGGTGAGTATACGGATAA | 0.363
26 | GGAACGAGGGCAAGGTGATAGCAGAGTTTGATGG | 2.04
27 | TAGCCTAGGTCATGCGGGCCATTATAGTGTCGGC | 3.04
28 | GCTCGGAGGACAAGCTCAGAGCTTTGTCCGTAGA | -0.256
29 | GCAGACAGGTGAAACGCAGGTAAATCAGGGTGGC | 0.00843
30 | GCTTGTAGATCAAGGTTAAGAAAGACTAAGCTAA | 0.0928
31 | AGTCAAAGTTCACTAGGTAACGTGAGATTCAGCT | 3.59
32 | CTACCGAGGTGAACAAGGTCGTTGATTACTATTC | 2.25
33 | CAAACTAGGTCAAGGTCAATGTCGGTTTGTGCCA | 5.09
34 | TCTCGGAGGACACGACAGGTCAGAGCTCGACATC | 2.87
35 | TAGCCTAGGTCATTGGGCGAGTATAGTACGCATC | 2.6
36 | GCTAGTTGGTCAGTAAAACGTCACACACCGGTCG | 0.309
37 | CTGACTGGGGCAAAGGTTACCATACTCAGTACGA | 2.6
38 | CCTTACGGGTCACTCCAGCTTATAGCATCGGAGT | 2.64
39 | GCATATAGGTAATACAAGGTGAACGTCCGATTGT | 0.986
40 | ACTCGGAGGACAAAGGCCAGAGCTACGCCAGTGA | 0.873

The sequences below were run on RARg:RXRa (NR concentration 270 nM, RXRa partner concentration 90 nM) in the same assay as above.
How it was run: as §1

Row | Sequence | PBM binding z-score
41 | GTTACAGGGTCAGCTAGAGGCCAGAGTATGGAAA | 6.82
42 | TCTTATAGGTAAAGGTGAAAGTCGAACGATATGA | 1.84
43 | AGAACGAGGGCACGCAGAGTTGATAGCAGAGTAG | 2.85
44 | CGAGCTAGGTCATCCAGGACAGTGAATACATTGA | 3.93
45 | CGTCCAAGGTCAGAGGTCAGTGAAGAGATGACGG | 7.02
46 | TCATATAGGTAAATGCTAGGTCAAAGTCCGATCT | 2.52
47 | CAGCCTAGGTCACGGCCAGTATAGGAGGAACGTT | 5.27
48 | TGTCAAAGTTCAAAGGTAACGTTAGTATCCACAC | 6.39
49 | TCTTGTAGATCAAAGGTTAGGAAAGCCGAAGCCT | 0.902
50 | CGTCCAAGGTCAAGTTCAGTGAAAGAGACTCGAA | 6.6
51 | CAAACTAGGTAACGAAAGGTCAAAGTCGAATGAC | 5.68
52 | CCTAGCAGGCCAGGGTTACTCAAGCATTTCGCTT | -0.0642
53 | GTACCAAGGTGAATAGGTCGTTGCTGAGTAGGCG | 2.56
54 | ACTTACGGGTCACCGAGGTTATAGCACGCGTATA | 6.34
55 | GCTGCTAGGTCAAATGATGGTCAGCTAAAGCTCG | 5.08
56 | AATACAGGGTCACTCGGCCAGAGTAGGTACGAAT | 5.28
57 | TAGCCTAGGTTAGATCGGGCCAGTATACGCTATA | -0.00796
58 | TCATATAGGTAATACATGTGAAAGTCGGCATCTA | 0.625
59 | ATACCAGGGTGATCGTGAGGTCGTTGATACTAAC | 2.26
60 | CCTATTAGTTGACCATAAGGGCATCCGAAGCTCG | 1.12

Row | Sequence | PBM binding z-score
61 | CGTACAAGGTCAATGCTAGGTCAGTGAAAGCATT | 7.9
62 | TCTGCTAGGTCAGTTCGTCAGCTAACGAGCTGCC | 2.16
63 | TCGAGTAGTTTAGGGGCATTCAGAATGGCGTCGA | 0.014
64 | GTACCAAGGTGAATAGGTCGTCGATGAGTAGGCG | 2.91
65 | CTCGAAAGGACGGTTGAGGTGAGTATACGGATAA | 0.406
66 | GGAACGAGGGCAAGGTGATAGCAGAGTTTGATGG | 1.26
67 | TAGCCTAGGTCATGCGGGCCATTATAGTGTCGGC | 4.02
68 | GCTCGGAGGACAAGCTCAGAGCTTTGTCCGTAGA | -0.416
69 | GCAGACAGGTGAAACGCAGGTAAATCAGGGTGGC | 0.816
70 | GCTTGTAGATCAAGGTTAAGAAAGACTAAGCTAA | 0.389
71 | AGTCAAAGTTCACTAGGTAACGTGAGATTCAGCT | 4.82
72 | CTACCGAGGTGAACAAGGTCGTTGATTACTATTC | 2.19
73 | CAAACTAGGTCAAGGTCAATGTCGGTTTGTGCCA | 5.85
74 | TCTCGGAGGACACGACAGGTCAGAGCTCGACATC | 2.35
75 | TAGCCTAGGTCATTGGGCGAGTATAGTACGCATC | 3.77
76 | GCTAGTTGGTCAGTAAAACGTCACACACCGGTCG | -0.139
77 | CTGACTGGGGCAAAGGTTACCATACTCAGTACGA | 3.83
78 | CCTTACGGGTCACTCCAGCTTATAGCATCGGAGT | 4.1
79 | GCATATAGGTAATACAAGGTGAACGTCCGATTGT | 0.615
80 | ACTCGGAGGACAAAGGCCAGAGCTACGCCAGTGA | 0.907
